Experimental data published in the supplement of paper PMC10981050.
Values joined by “and” are separate entries in the source; they are usually repeats but may differ in a detail not shown here. Equal entries are not always repeated. Structures can show the parent of a compound that is named as a salt.

Columns and labels:
Experiment in all cases: cell viability relative to vehicle control; higher = less cytotoxic
Settings in all cases: 10 µM
K562 = system: K562
In short: (§1)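 After removal of identity-inconsistent compounds, the Selleck bioactive, kinase and epigenetic probe libraries were screened on CRISPR-edited mutant clones and isogenic wild-type clones of four leukaemia lines. Plates were 384-well, each well holding 2000 cells in 50 µL medium and receiving a single 10 µM acoustically dispensed dose. CellTiter-Glo luminescence was read 48 h later, after the supernatant was taken off. Genedata Screener was used to express viability as percent of the on-plate vehicle control.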

MARIMO = system: MARIMO
In short: as §1

MOLM14 = system: MOLM14
In short: as §1

OCI-AML2 = system: OCI-AML2
In short: as §1

Compound | cell viability (K562; SRSF2 genotype: SRSF2 P95H/wt) | cell viability (K562; SRSF2 genotype: SRSF2 wt/wt) | cell viability (MARIMO; SRSF2 genotype: SRSF2 P95H/wt) | cell viability (MARIMO; SRSF2 genotype: SRSF2 wt/wt) | cell viability (MOLM14; SRSF2 genotype: SRSF2 P95H/wt) | cell viability (MOLM14; SRSF2 genotype: SRSF2 wt/wt) | cell viability (OCI-AML2; SRSF2 genotype: P95H/wt) | cell viability (OCI-AML2; SRSF2 genotype: wt/wt)
Cc1cc(C)c(CNC(=O)c2cc(-c3ccc(CN4CCOCC4)cc3)cc3c2cnn3C2CCCC2)c(=O)[nH]1 | 105% and 117% | 120% | 113% | 111% | 104% | 107% | 111% | 106%
CC(=O)Oc1ccccc1C(=O)Nc1ncc([N+](=O)[O-])s1 [Nitazoxanide (Alinia, Annita)] | 78.4% and 85.8% | 78.4% | 94.8% | 90.9% | 92.5% | 89.7% | 87.5% | 85.5%
Cc1cn([C@@H]2C[C@@H](O)[C@H](CO)O2)c(=O)[nH]c1=O [Telbivudine (Sebivo, Tyzeka)] | 96.7% and 104% | 101% | 105% | 102% | 99.2% | 108% | 113% | 102%
COC(=O)C1=CO[C@@H](O)[C@@H]2C(CO)=CC[C@H]12 [Genipin] | 94.8% and 97.4% | 95.1% | 71.1% | 85.7% | 78% | 90.4% | 26.4% | 41.1%
c1ccc2c(CC3=NCCN3)cccc2c1 [Naphazoline hydrochloride (Naphcon)] | 102% and 99.6% | 94.5% | 106% | 107% | 97.1% | 103% | 97.8% | 106%
O=C(O)c1ccc(O)c(O)c1 [Protocatechuic acid] | 101% and 97.7% | 93.3% | 93.1% | 96.1% | 96.8% | 103% | 98.4% | 104%
Cc1c(NC(=O)OC[C@@H]2COCCN2)cn2ncnc(Nc3ccc4c(cnn4Cc4cccc(F)c4)c3)c12 | 75.3% and 73.2% | 71.7% | 76.4% | 79.8% | 63.8% | 69.6% | 68.7% | 64.8%
Cc1nc(Nc2ncc(C(=O)Nc3cc(NC(=O)c4cccc(C(F)(F)F)c4)ccc3C)s2)cc(N2CCN(CCO)CC2)n1 | 11.4% and 16% | 20.1% | 50% | 63% | 12.2% | 13.8% | 55.5% | 57.3%
O=C(O)C1=CO[C@@H](O[C@@H]2O[C@H](CO)[C@@H](O)[C@H](O)[C@H]2O)[C@@H]2C(CO)=CC[C@H]12 [Geniposidic acid] | 105% and 91.2% | 93.8% | 89.8% | 105% | 92.5% | 91.6% | 90.8% | 107%
COc1cc2ncnc(Nc3ccc(F)c(Cl)c3)c2cc1NC(=O)/C=C/CN1CCCCC1 | 63.7% and 73.8% | 87.8% | 55.2% | 58.2% | 26.9% | 54.4% | 20.2% | 37.2%
OC[C@@H](O)[C@@H](O[C@H]1O[C@H](CO)[C@@H](O)[C@H](O)[C@H]1O)[C@H](O)[C@@H](O)CO [Maltitol] | 98.2% and 88.7% | 98.6% | 99.6% | 105% | 99.6% | 99.9% | 96.8% | 107%
COCCOC(=O)C1=C(C)NC(C)=C(C(=O)OC(C)C)C1c1cccc([N+](=O)[O-])c1 (stereo not given) [Nimodipine (Nimotop)] | 88.8% and 92.4% | 99.3% | 85.2% | 92.7% | 87.6% | 99.4% | 83.7% | 88.4%
Cn1c(=O)cc(C(=O)Nc2ccc3c(c2)OCCO3)c2ccccc21 | 97.4% and 96% | 94% | 99% | 104% | 102% | 100% | 93.4% | 101%
CC(C)(O)C1CCC(C)(C2C(O)CC3(C)C4CC(O)C5C(C)(C)C(O)CCC56CC46CCC23C)O1 (stereo not given) [Cyclogalegenol] | 93.6% and 88.3% | 89.8% | 93.5% | 104% | 94% | 95.7% | 97.4% | 103%
CN(C)Cc1ccc(S(=O)(=O)n2ccc(/C=C/C(=O)NO)c2)cc1 [Resminostat (RAS2410)] | 1.83% and 16.1% | 11.8% | 2.94% | 2.37% | 0.76% | 0.51% | 0.72% | 1.22%
C[C@@H]1Cc2c([nH]c3ccccc23)[C@@H](c2c(F)cc(/C=C/C(=O)O)cc2F)N1CC(C)(C)F | 106% and 105% | 108% | 107% | 104% | 101% | 97.4% | 117% | 107%
CCN(CC)CCOC(=O)C(c1ccccc1)c1ccccc1 [Adiphenine HCl] | 97.9% and 89.7% | 85.9% | 85.1% | 96.3% | 89% | 94.3% | 92.4% | 81.1%
N[C@@H]1CCCCN(c2c(F)cc3c(=O)c(C(=O)O)cn(C4CC4)c3c2Cl)C1 [Besifloxacin HCl (Besivance)] | 97.5% and 91.4% | 99.9% | 99.3% | 96.6% | 97.6% | 98.3% | 121% | 95.6%
CC(=O)N[C@@H](CS)C(=O)O [Acetylcysteine] | 101% and 97.9% | 95.6% | 97.5% | 92.6% | 97% | 97.5% | 102% | 98%
C=C(C)[C@@H]1CCC2=CC(=O)C[C@@H](C)[C@]2(C)C1 [Nootkatone] | 104% and 105% | 107% | 100% | 95.4% | 105% | 103% | 107% | 103%
